For orientation: Inhibition means the change of the read-out against control, counted positive when it falls.

Structures are written as SMILES. For part of these data: Measured potencies and affinities stand elsewhere.

The test system of experiment [1] is Staphylococcus aureus. Briefly: Antibacterial activity against Staphylococcus aureus MRSA ATCC 43300 (CO-ADD:GP_020); MIC in CAMBH media using NBS plates, by Resazurin F(560/590). It is filed as functional. To be noted: Concentration 20 uM, ASSAY_TEST Inhibition of Bacterial Growth, detection method Resazurin, Fluorescence (ex560/em590), MEDIA CAMHB, plate type 384well, CORNING #3640, time 18 hr. For orientation: The colour change of resazurin is a common sign of viable cells or microbes.

The subject of experiment [2] is Acinetobacter baumannii. The experiment in a line: Antibacterial activity against Acinetobacter baumannii ATCC 19606 (CO-ADD:GN_034); MIC in CAMBH media using NBS plates, by Resazurin F(560/590). The format is functional. To be noted: Concentration 20 uM, ASSAY_TEST Inhibition of Bacterial Growth, detection method Resazurin, Fluorescence (ex560/em590), MEDIA CAMHB, plate type 384well, CORNING #3640, time 18 hr.

The subject of experiment [3] is Escherichia coli. Briefly: Antibacterial activity against Escherichia coli ATCC 25922 (CO-ADD:GN_001); MIC in CAMBH media using NBS plates, by Resazurin F(560/590). The format is functional. To be noted: Concentration 20 uM, ASSAY_TEST Inhibition of Bacterial Growth, detection method Resazurin, Fluorescence (ex560/em590), MEDIA CAMHB, plate type 384well, CORNING #3640, time 18 hr.

In experiment [4] the test system is Klebsiella pneumoniae. To be noted: Concentration 20 uM; ASSAY_TEST Inhibition of Bacterial Growth; detection method Absorption (OD600); MEDIA CAMHB; plate type 384well; NBS; CORNING #3640; time 18 hr.
The subject of experiment [5] is Candida albicans. To be noted: 20 µM.
Experiment [6] deals with Cryptococcus neoformans. To be noted: Concentration 20 uM; ASSAY_TEST Inhibition of Fungal Growth; detection method Resazurin; Absorption (OD600-OD570); plate type 384well; NBS; CORNING #3640.

As to `CC[C@](C)(O)C(=O)O[C@H]1C(=O)O[C@@H]2C[C@H]3C(C)=C[C@H](O)[C@@H](O)[C@]3(C)[C@H]3[C@@]4(O)OC[C@]32[C@@H]1[C@@H](C)[C@H]4O`, the Inhibition in experiment [1] is 12.34%; in experiment [2] it was -9.38%; in experiment [3], 1.71%; in experiment [4], 10.36%; in experiment [5], 4.77%; in experiment [6] it was -4.27%.

On to `COC1C(O)C(C)OC(OC2C(Oc3cccc4c(O)c5c(=O)oc6ccc(C)c7c(=O)oc(c34)c5c67)OC(C)C(O)C2O)C1O` (stereo not given), for which the Inhibition in experiment [1] is -17.7%; in experiment [2] it was -6.91%; in experiment [3] it was -0.53%; in experiment [4], 2.04%; in experiment [5] it was -2.79%; in experiment [6], -9.89%.

Consider `CC(=O)OC(C)(C)/C=C/C(=O)[C@](C)(O)[C@H]1[C@H](O)C[C@@]2(C)[C@@H]3CC=C4[C@@H](C=C(O)C(=O)C4(C)C)[C@]3(C)C(=O)C[C@]12C` [CUCURBITACIN E], for which the Inhibition is -16.96% in experiment [1]; -9.18% in experiment [2]; 4.67% in experiment [3]; -1.27% in experiment [4]; -1.39% in experiment [5]; -7.52% in experiment [6].

In the case of `OC1CN2CC[C@H](O)[C@@H]2C(O)[C@@H]1O` (stereo not given in full), the Inhibition in experiment [1] was -15.58%; in experiment [2] it was -6.5%; in experiment [3] it was 3.63%; in experiment [4], -1.47%; in experiment [5], 2.3%; in experiment [6], -9.42%.

Turning to `CCN1C[C@]2(COC)[C@H](O)C[C@H](OC)[C@]34C1[C@H]([C@H](OC)[C@H]23)[C@]1(OC(C)=O)[C@H]2[C@@H](OC(=O)c3ccccc3)[C@](O)(C[C@H]24)[C@@H](OC)[C@@H]1O`, the Inhibition is 12.16% in experiment [1]; -8.01% in experiment [2]; 7.77% in experiment [3]; 3.92% in experiment [4]; -0.67% in experiment [5]; -9.39% in experiment [6].

In the case of `CC1CCC2C(C)C(=O)OC3OC4(C)CCC1C32OO4` (stereo not given), the Inhibition in experiment [1] is 7.59%; in experiment [2], -3.18%; in experiment [3] it was 7.05%; in experiment [4], 14.85%; in experiment [5], 23.7%; in experiment [6], -16.17%.

On to `CC1OC(=O)C2CC3CCCCC3C(/C=C/C3CCCC(C)N3C)C12` (stereo not given), for which the Inhibition in experiment [1] was 14.11%; in experiment [2], -6.83%; in experiment [3] it was 5.85%; in experiment [4], 4.75%; in experiment [5], 0.31%; in experiment [6] it was -10.1%.

`CC[C@H]1CN2CCc3cc(OC)c(OC)cc3[C@@H]2C[C@@H]1C[C@H]1NCCc2c1[nH]c1ccc(O)cc21` [TUBULOSINE]: the Inhibition in experiment [1] was 2.68%; in experiment [2], -12.49%; in experiment [3] it was 3.63%; in experiment [4], -0.53%; in experiment [5], 2.67%; in experiment [6], -8.19%.

As to `CC(=O)O[C@@H]1[C@@H](O)C2=C3[C@]4(C)[C@@H]1C(C)(C)C(=O)C[C@@H]4[C@]3(O)[C@H](OC(C)=O)[C@@]1(C[C@@H]1C)C2=O`, the Inhibition in experiment [1] was 17.09%; in experiment [2], -6.85%; in experiment [3], 0.22%; in experiment [4] it was 10.98%; in experiment [5] it was -0.55%; in experiment [6], -8.42%.

`O=P1(N(CCCl)CCCl)NCCCO1` (stereo not given) [CYCLOPHOSPHAMIDE ANHYDROUS]: the Inhibition in experiment [1] was 22.17%; in experiment [2], -9.14%; in experiment [3], 1.21%; in experiment [4], 1.43%; in experiment [5] it was -2.64%; in experiment [6], -8.46%.

In the case of `C1CCC(NC2CCCCC2)CC1.COC1C(OC(=O)/C=C/C=C/C=C/C=C/C(=O)O)CCC2(CO2)C1C1(C)OC1CC=C(C)C` (stereo not given), the Inhibition is 16.49% in experiment [1]; -13.86% in experiment [2]; 8.82% in experiment [3]; -0.23% in experiment [4]; 9.6% in experiment [5]; -7.96% in experiment [6].

`CCC/C=C/C=C/C(=O)OC1/C(=C/C(=O)OC)CC2CC(C(C)O)OC(=O)CC(O)CC3CC(OC(C)=O)C(C)(C)C(O)(CC4C/C(=C/C(=O)OC)CC(/C=C/C(C)(C)C1(O)O2)O4)O3` (stereo not given): the Inhibition in experiment [1] is 15.23%; in experiment [2] it was -8.5%; in experiment [3], 2.2%; in experiment [4], 8.82%; in experiment [5], -7.78%; in experiment [6], -7.31%.

Turning to `COc1ccc2c(c1O)-c1c(OC)c(OC)cc3c1C(C2)N(C)CC3` (stereo not given), the Inhibition was 23.71% in experiment [1]; 2.34% in experiment [2]; 4.51% in experiment [3]; 6.13% in experiment [4]; -0.15% in experiment [5]; -10.21% in experiment [6].

Take `CO[C@@H]1[C@H](O)CC[C@]2(CO2)[C@H]1[C@@]1(C)O[C@@H]1CC=C(C)C`: the Inhibition in experiment [1] is 4.97%; in experiment [2] it was 1.38%; in experiment [3] it was 4.31%; in experiment [4], 14.33%; in experiment [5], 4.27%; in experiment [6] it was -4.91%.

Regarding `COc1cccc2c1cc([N+](=O)[O-])c1c(C(=O)O)cc3c(c12)OCO3` [ARISTOLOCHIC ACID], the Inhibition in experiment [1] is -13.97%; in experiment [2] it was -2.12%; in experiment [3], 5.35%; in experiment [4] it was -1.07%; in experiment [5], 8.48%; in experiment [6], -6.51%.

These data come from ChEMBL document CHEMBL4296183, “CO-ADD screening of NIH NCI Natural Product Set III” (2020).
